The campaign covered roughly 220,000 compounds. About 5,700 (2.6%) were called active. Roughly 18% stayed inconclusive and do not appear here. Calls come from the whole dose curve; as a rule, active = well fitted inhibition curve with a large enough effect; inconclusive = small, poorly fitted or top-dose-only effect; inactive = no such curve, though single readings can be large or run the other way. The list comes from a sample in which actives are over-represented; it also holds similar structures and randomly drawn compounds. A call without a number means that no potency is given here.
biological target: Lysine-specific demethylase 5B (Homo sapiens) (UniProt Q9UGL1); assay: Primary screen for KDM5B Histone Demethylases FDH-coupled qHTS; settings: FDH-coupled NADH fluorescence (FDH is formaldehyde dehydrogenase); series mostly up to 57.7 µM; note: nearly all actives have a fitted effect of over 70% in size
How it was run: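 Compound dilutions met 200 nM (final) KDM5BΔAP for 10 min at room temperature before substrate addition. The substrate mix held 12.5 µM H3K4me3 with cofactors 25 µM α-ketoglutarate and 50 µM Fe²⁺. NADH signal gain over 30 min defined activity.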
Potency is the fitted concentration of half-maximal effect.

Chain of Lysine-specific demethylase 5B (Homo sapiens) (Q9UGL1 whole entry, looked up): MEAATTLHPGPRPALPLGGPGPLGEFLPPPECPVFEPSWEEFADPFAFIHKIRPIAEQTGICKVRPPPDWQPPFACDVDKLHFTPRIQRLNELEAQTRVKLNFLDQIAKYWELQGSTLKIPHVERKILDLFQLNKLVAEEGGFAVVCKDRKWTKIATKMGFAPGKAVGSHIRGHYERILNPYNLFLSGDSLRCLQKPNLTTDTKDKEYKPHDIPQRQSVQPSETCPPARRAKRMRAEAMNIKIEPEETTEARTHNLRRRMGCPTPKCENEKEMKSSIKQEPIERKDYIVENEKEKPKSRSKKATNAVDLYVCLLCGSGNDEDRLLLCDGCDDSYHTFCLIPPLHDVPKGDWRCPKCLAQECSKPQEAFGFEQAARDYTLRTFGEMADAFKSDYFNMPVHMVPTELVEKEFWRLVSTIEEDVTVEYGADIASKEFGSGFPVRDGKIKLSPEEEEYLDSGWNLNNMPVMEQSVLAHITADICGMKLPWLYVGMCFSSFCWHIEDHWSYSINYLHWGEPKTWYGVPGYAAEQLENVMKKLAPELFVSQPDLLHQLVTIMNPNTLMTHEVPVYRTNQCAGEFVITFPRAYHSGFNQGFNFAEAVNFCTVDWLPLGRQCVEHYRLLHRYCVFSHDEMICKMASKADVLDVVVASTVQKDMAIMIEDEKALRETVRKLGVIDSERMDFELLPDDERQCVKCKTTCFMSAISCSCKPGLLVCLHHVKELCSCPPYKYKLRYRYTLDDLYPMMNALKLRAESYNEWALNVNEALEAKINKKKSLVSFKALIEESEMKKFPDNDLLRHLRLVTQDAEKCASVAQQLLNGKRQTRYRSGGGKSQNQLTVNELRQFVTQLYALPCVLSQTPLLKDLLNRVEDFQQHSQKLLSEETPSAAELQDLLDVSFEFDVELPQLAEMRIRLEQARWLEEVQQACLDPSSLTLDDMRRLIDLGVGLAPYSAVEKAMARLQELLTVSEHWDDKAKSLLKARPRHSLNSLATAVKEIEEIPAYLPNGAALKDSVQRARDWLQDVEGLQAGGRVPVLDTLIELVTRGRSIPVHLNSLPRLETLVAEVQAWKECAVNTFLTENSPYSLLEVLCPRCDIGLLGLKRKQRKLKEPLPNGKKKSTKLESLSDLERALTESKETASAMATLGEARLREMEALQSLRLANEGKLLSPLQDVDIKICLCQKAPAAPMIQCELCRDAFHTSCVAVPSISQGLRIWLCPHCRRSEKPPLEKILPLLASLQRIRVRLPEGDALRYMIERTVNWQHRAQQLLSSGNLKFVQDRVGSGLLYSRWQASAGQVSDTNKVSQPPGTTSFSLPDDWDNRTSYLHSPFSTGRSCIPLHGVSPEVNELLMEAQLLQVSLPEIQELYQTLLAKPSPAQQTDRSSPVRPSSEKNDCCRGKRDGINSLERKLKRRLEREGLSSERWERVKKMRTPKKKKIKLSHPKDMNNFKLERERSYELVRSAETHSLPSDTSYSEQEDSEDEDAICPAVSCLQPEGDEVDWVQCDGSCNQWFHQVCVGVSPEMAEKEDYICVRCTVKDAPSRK

| Structure (SMILES) | Potency |
| --- | --- |
| O=C(NC1CCCN(c2cc(-c3ccc(Cl)cc3)[nH]n2)C1)c1ccccc1F (stereo not drawn) | inactive |
| COc1cccc(CC(=O)NC2CCN(c3cc(-c4ccc(F)cc4)[nH]n3)C2)c1 (stereo not drawn) | 7.94 µM (active) |
| O=C(Nc1cccnc1)c1ccc2c(c1)OCCN(Cc1ncccn1)C2 | inactive |
| CCOc1cccc(CC(=O)N2CCc3c([nH]c4ccccc34)C2c2ccc(F)cc2)c1OCC (stereo not drawn) | inactive |
| C[C@]1(CO)[C@H]2Cc3sc(NC(=O)C4CCCCC4)nc3[C@@H](CC(=O)NCc3cccs3)[C@]2(C)CC[C@H]1O | inactive |
| Cc1nc2cc(C(=O)Nc3ccc(N(C)C)cc3)ccc2n1-c1ccccc1 | inactive |
| O=C(Nc1ccccc1Cc1ccccc1)c1cccc[n+]1[O-] | inactive |
| CCc1ccc(C(=O)Nc2ccccc2O)o1 | inactive |
| Cn1ccc(Nc2cc3c(cn2)CN(CCc2ccccc2)CCN3)n1 | inactive |
| COc1ccc(-c2nc(C3CC(=O)N(c4ccc(F)c(Cl)c4)C3)no2)cc1OC (stereo not drawn) | 31.6 µM (active) |
| CC(=O)c1ccc(NC(=O)N2CCc3c(nc(-c4ccc(F)cc4)[nH]c3=O)C2)cc1 | 25.1 µM (active) |
| CC(C)CNC(=O)N1C[C@@H](Oc2cccnc2)C[C@H]1C(=O)N1CCOCC1 | inactive |
| CCn1ccc2cc(S(=O)(=O)N3CCC(C(=O)N4CCN(C)CC4)CC3)ccc21 | inactive |
| O=C(NC1CCN(Cc2ccc(F)c(F)c2)CC1)c1ccc2nccn2c1 | 28.2 µM (active) |
| Cc1ccc(NC(=O)Nc2ccc3nc(N4CCOCC4)cc(C)c3c2)cc1 | inactive |
| COc1ccc(CN(C)C(=O)c2nn(C)c(=O)c3ccccc23)cc1F | inactive |
| O=C(c1cc(Cl)cc(Cl)c1)N1CCN(C(=O)c2cc(Cl)ccc2F)CC1 | inactive |
| Cc1cc(-c2cn(C)c(=O)n3cc(COc4ccccc4)nc23)ccn1 | inactive |
| CCc1cccc(CC)c1NC(=O)C(C)Sc1ccc(C)cc1 (stereo not drawn) | inactive |
| COc1cc(C2Nc3ccc(C)cc3[C@H]3OCCC[C@@H]23)cc(Cl)c1O (stereo partly drawn) | inactive |
| Cc1ccc(-c2ccc3nnc(CNC(=O)c4ccncc4)n3n2)cc1C | 28.2 µM (active) |
| O=c1[nH]c(-c2ccncc2)nc2c1CCN(S(=O)(=O)N1CCCC1)C2 | inactive |
| Cc1nn(-c2nc3c(c(=O)n(CCN4CCCCC4)c(=O)n3C)n2C)c(C)c1C | inactive |
| COCC1CN(C(C)=O)CC12CCN(Cc1ccccc1OC)CC2 (stereo not drawn) | inactive |
| O=C1NCc2ccccc2CC12CCCN(Cc1ccc(F)c(Cl)c1)C2 (stereo not drawn) | inactive |
| COc1cccc(C(=O)Nc2ccc3c(c2)CN(Cc2ccc(OC)cc2OC)C(=O)CO3)c1 | inactive |

| Structure (SMILES) | Potency |
| --- | --- |
| Cc1ccc(-n2nnnc2SCc2nc3ccsc3c(=O)[nH]2)c(C)c1 | inactive |
| O=C1c2ccccc2NC(c2cnc3ccccc3n2)N1c1ccc(Cl)cc1 (stereo not drawn) | inactive |
| CN(C)C[C@@H]1CN(S(C)(=O)=O)C[C@H]1NC(=O)c1ccc2ncccc2c1 | inactive |
| O=C(Cc1ccc(F)cc1)N1CCCC(c2nn(-c3ccc(Cl)cc3)c(=O)[nH]2)C1 (stereo not drawn) | inactive |
| O=C(CSc1nc2ccccc2s1)Nc1ccc2c(c1)CCC2 | inactive |
| COc1ccc(N2C(=O)C(C)CS2(=O)=O)cc1S(=O)(=O)Nc1ccc(N2CCCC2)cc1 (stereo not drawn) | inactive |
| O=C(O)CCC(=O)NC1CC2(CCN(C(=O)c3ccccc3)CC2)c2ccccc21 (stereo not drawn) | inactive |
| N#Cc1c(N)n[nH]c1CCCNc1nc(-c2ccncc2)nc2ccccc12 | inactive |
| CN(C)C[C@@H]1CN(c2ncccn2)C[C@H]1NC(=O)c1cc(Cl)ccc1F | 31.6 µM (active) |
| CC(C)(C)c1nc(C(=O)N2CCOCC2)n2ccccc12 | 100 µM (active) |
| O=C(c1ccc2[nH]ccc2c1)N1CCC(N2CC(OCC3CC3)C23CCOCC3)CC1 (stereo not drawn) | inactive |
| Cc1ccc(-c2csc3c2NC(=O)CC3c2ccc(C)cc2)cc1 (stereo not drawn) | inactive |
| COc1ccc2cc(C(=O)N3CCC(C(C)C(=O)NCCCN4CCCC4)CC3)[nH]c2c1 (stereo not drawn) | inactive |
| COCC(=O)N(C1CCOCC1)C1CCN(C(=O)c2cccc(OC)c2)CC1 | inactive |
| CCC(=O)Nc1cc(C(=O)NCc2ccc(N3CCOCC3)cc2)c2ccc(C)nc2c1 | 14.1 µM (active) |
| COc1ccc(-c2[nH]nc3ncc(-c4ccccc4)nc23)c(C)c1 | inactive |
| COC(=O)c1cccc(NC(=O)N2CCc3c(nc4cc(-c5ccccc5)[nH]n4c3=O)C2)c1 | 11.2 µM (active) |
| CN(C)c1ccc(C(=O)/C=C/c2ccncc2)cc1 | inactive |
| CC1CCC2CCCCC2N1C(=O)c1cc([N+](=O)[O-])cc([N+](=O)[O-])c1 (stereo not drawn) | inactive |
| C=CCNC(=O)C[C@@H]1CCN(C(=O)c2cccnc2)C[C@@H]1CC | inactive |
| Cc1ccc(-c2nc(N3CCOCC3)cc3c2CN(Cc2cnn(C)c2)C3=O)cn1 | 35.5 µM (active) |
| CNc1c(NC(=O)Cc2ccc(OC)c(OC)c2)c(=O)oc2ccccc12 | inactive |
| CCc1nc2c(c(-c3ccc(Cl)cc3)n1)CCN([S+](=O)([O-])c1cccs1)CC2 | inactive |
| O=C(CCNc1cnc2cnccn12)NC1CCN(Cc2ccccc2)CC1 | 22.4 µM (active) |
| CSc1ccc(CCNc2nc(-c3ccccc3F)no2)cc1 | inactive |
| COc1ccc(OCC2(C)COc3ccc(C(=O)NC4CCOCC4)cc3N2)cc1 (stereo not drawn) | 25.1 µM (active) |

| Structure (SMILES) | Potency |
| --- | --- |
| CCc1c(C)sc(NC(=O)c2cccc(Br)c2)c1C#N | inactive |
| CC(=O)Oc1ccc(C(=O)Nc2ccc(O)c(-c3nc4ccccc4o3)c2)cc1 | inactive |
| COc1ccc(C(=O)Nc2oc3ccc(Cl)cc3c(=O)c2-c2cc(OC)c(OC)c(OC)c2)cc1 | inactive |
| COC(=O)CC(NC(=O)c1nn(C)c(=O)c2ccccc12)c1ccccc1 (stereo not drawn) | inactive |
| Cc1cccc(N2C(=O)c3ccc(C(=O)Nc4cccc(C(=O)O)c4)cc3C2=O)c1 | inactive |
| Cc1noc(C)c1-c1cnc2[nH]cc(CC(=O)N3CCOCC3)c2c1 | 35.5 µM (active) |
| CC1CCCN(CC(=O)Nc2oc3ccccc3c(=O)c2-c2ccc(F)cc2)C1 (stereo not drawn) | inactive |
| Cc1ccc(-c2ccc3nnc(CNC(=O)c4ccccn4)n3n2)cc1 | 31.6 µM (active) |
| COc1cccc(-c2nc3ccc(-c4ccc5c(c4)OCO5)cc3o2)c1OC | inactive |
| Cc1c(-c2ccc(F)cc2)[nH]c2ccc(CNC(=O)c3ccc(CO)o3)cc12 | 22.4 µM (active) |
| CN1[C@@H](CCC(=O)N2CCN(c3ccccn3)CC2)CNC(=O)[C@@H]2[C@H]1CCN2Cc1csnn1 | 28.2 µM (active) |
| CC1=C[C@@H](CNC(=O)C2CCCCC2)[C@H](C(C)C)C[C@H]1Cc1nc2ccc(F)cc2[nH]1 | inactive |
| CN(CCOc1ccccc1Cl)C(=O)c1cc2ccccc2oc1=O | inactive |
| CCCn1nc(C(=O)OCc2nc(N)nc(Nc3ccccc3C)n2)c2ccccc2c1=O | inactive |
| COC(=O)[C@@H]1Cc2c([nH]c3ccccc23)[C@H]2C[C@@H](NCCN3CCOCC3)C[C@@H](c3ccccc3F)N21 | 17.8 µM (active) |
| Cn1cnnc1C1CCCN(S(=O)(=O)N2CCCCC2)C1 (stereo not drawn) | inactive |
| COc1ccc(-c2cc(N3CCCN(C(=O)c4ccc(OC)cc4C)CC3)n[nH]2)cc1 | inactive |
| O=C(c1cccc(C(F)(F)F)c1)N1C[C@@H](CO)[C@H](c2ccccn2)C1 | inactive |
| COc1ccc(C2=NC(c3ccncc3)=Nc3ccc(Br)cc3N2)cc1 | inactive |
| CC(CNC(=O)c1cc2ccccc2[nH]1)c1ccccc1 (stereo not drawn) | inactive |
| CC(=O)N1CC(CO)C2(CCN(C(=O)c3ccccc3Cl)CC2)C1 (stereo not drawn) | inactive |
| CCOC(=O)N1CCN(Cc2cc(=O)oc3c(C)c(C)cc(C)c23)CC1 | inactive |
| Cc1cc(S(=O)(=O)c2cc3cc(F)cc(F)c3oc2=O)ccc1F | inactive |
| COc1nccnc1NC1CCN(C(=O)CCc2ccccc2)CC1 | 25.1 µM (active) |
| O=C(Nc1ccc(SC2CCCC2)cc1)C1CCCC1 | inactive |
| Cc1nn2c(c1-c1ccccc1C(C)C)N(C(=O)c1cnccn1)CCC2 | inactive |

| Structure (SMILES) | Potency |
| --- | --- |
| Cc1nc(C(=O)N2CC[C@H](N3CCN(C)CC3)[C@H](CCCO)C2)cs1 | inactive |
| O=C(c1cccc2[nH]ccc12)N1CCC2(CC1)N=C(c1cccc(Br)c1)NO2 | 28.2 µM (active) |
| Cc1cnc(CCNC(=O)Nc2ccccc2F)n1C1CCC1 | inactive |
| O=c1cc(N2CCOCC2)oc2c(NCc3ccncc3)nccc12 | 35.5 µM (active) |
| O=C(Cn1ccn2nc(-c3ccc(F)cc3)c(CO)c2c1=O)NC1CCCC1 | inactive |
| O=C(OC1CCOC1=O)c1ccccc1SC1CCOC1=O (stereo not drawn) | inactive |
| COC(=O)CC1c2cc(OC)c(OC)cc2CCN1Cc1nc(CC(C)C)no1 (stereo not drawn) | inactive |
| COc1ccccc1-c1cn(C)c(=O)n2cc(COc3ccc(C(=O)O)cc3)nc12 | inactive |
| C=CCNC(=O)c1ccc2ccnn2c1 | 31.6 µM (active) |
| COc1ccc(C)cc1CN1CCN(C(=O)Nc2cccc(C)c2)CC1 | inactive |
| CCOC(=O)C1CCN(CC(O)c2cccc(C(F)(F)F)c2)CC1 (stereo not drawn) | inactive |
| COc1ccc(-c2c(NC(=O)C(C)C)oc3c(C)cccc3c2=O)cc1 | inactive |
| Cc1cc2oc(=O)cc(CN3CCN(S(=O)(=O)c4ccc5c(c4)OCCO5)CC3)c2cc1C(C)C | inactive |
| COC(=O)[C@@H]1Cc2ncn(Cc3ccccc3)c2CN1C(=O)CC(C)(C)C | inactive |
| N#Cc1ccc(O[C@@H]2COCC[C@H]2NC(=O)CCCn2cccn2)cc1 | inactive |
| O=C(NCC1Cn2cccc2CN1Cc1ccccc1)c1ccco1 (stereo not drawn) | 28.2 µM (active) |
| O=c1oc2ccccc2cc1-c1nc(-c2ccc(F)cc2)no1 | inactive |
| COc1ccc(CCC(=O)N2C[C@@H](Oc3ccccc3)C[C@H]2C(=O)N2CCOCC2)cc1 | inactive |
| Cc1ccc(C(=O)N2C[C@@H](COc3ccccc3)[C@H](C(N)=O)C2)cc1 | inactive |
| CN(C)C(=O)c1nc(-c2cccnc2)c2ccccn12 | inactive |
| CCC(C(=O)Nc1ccc2c(c1)CN(Cc1cc(F)cc(F)c1)C(=O)CO2)c1ccccc1 (stereo not drawn) | inactive |
| O=C(NC/C(=N/NC(=O)c1cccnc1)c1ccccc1)c1ccccc1 | inactive |
| Cc1cn2nc(C(=O)Nc3ccc(F)cc3F)cc2c(N(C)Cc2ccccc2)n1 | inactive |
| c1coc(-c2nc(-c3cccs3)no2)c1 | inactive |
| N#Cc1cccc(Oc2cccc3cccnc23)c1C#N | inactive |

Source: PubChem BioAssay AID1347165 (National Center for Advancing Translational Sciences (NCATS), 2019)
